Screen size: about 63,000 compounds; about 1,100 (1.7%) were called active. Shown is part of a subset that was picked to be rich in actives. Potency and affinity values are given separately. Unmarked numbers belong to inactive results. Rule as the data show it: active = cytotoxicity above about 50%; inactive = the rest.

The experiment can be described thus: HPDE-C7 pancreatic duct cell viability loss – fluorescence, HTS (AID 430).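 Also: cells exposed to compound for 48 hours before viability readout; 0% = vehicle and 100% = reference cytotoxic drug.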 To be noted: HPDE-C7 pancreatic duct cells viability, at 10 µM, stronger effect = higher value.
`COc1ccccc1Oc1ccc(S(=O)(=O)N2CCOCC2)cc1S(=O)(=O)N1CCOCC1`: the cytotoxicity is -10.8%. Next, `C/C=C/COc1nc2c(c(=O)n(C)c(=O)n2C)n1C`: -4%.

In the case of `COc1ccc(CCNS(=O)(=O)c2cccc(S(=O)(=O)N3CCCC3)c2)cc1OC`, the cytotoxicity is -3.9%. The result for `Cc1cc(NCCN2CCOCC2)n2ncc(-c3ccc(Cl)cc3)c2n1` reads 9.8%; that for `CC1(C)N=C(C(=O)c2ccccc2)N(O)C1(C)O` (stereo not given), -11.9%; that for `COc1ccc(-c2cc(O)cc(O)c2)cc1`, -7.5%. Regarding `c1ccc(COc2ccc(OCCCn3cncn3)cc2)cc1`, the cytotoxicity is -20.8%. For `Cc1ccc(C)c(OCC(=O)Nc2ccc3c(c2)OCO3)c1`, the cytotoxicity is -6.1%. Consider `O=C(Oc1cc(=O)oc2ccccc12)c1ccco1`, for which the cytotoxicity is 14.1%. Consider `CCCCSc1nc2c(cnn2-c2ccc(F)cc2)c(=O)[nH]1`, for which the cytotoxicity was -30.5%.

Consider `Cc1nc(NC(=O)c2ccccc2)sc1-c1csc(NCc2ccco2)n1`, for which the cytotoxicity was 63.4% (active).

For `FC(F)(F)c1cc(-c2ccco2)nc(NCc2ccccc2)n1`, the cytotoxicity is 9.1%.

For the compound `COc1ccc(-c2nc(CN3CCC(C(=O)NC(C)C)CC3)c(C)o2)cc1OC`, the cytotoxicity was -10.9%. Next, `Cc1nc(N)sc1-c1csc(Nc2ccccn2)n1`: -12.4%; `CC1CCCN(c2nc3ccccc3nc2C(C#N)S(=O)(=O)c2ccccc2)C1` (stereo not given): 52.3% (active); `CC1=C(C(=O)Nc2ccccc2)C(c2ccncc2)C(C#N)=C(SCC(=O)NC2CC2)N1` (stereo not given): -16.3%. The result for `O=C(Nc1ccc(N2CCOCC2)cc1)c1cnsn1` reads -19.9%. Next, `CC1=CC(=C(C#N)c2nc3ccccc3s2)C=C(C)N1Cc1ccco1`: 10.5%; `O=C(Nc1ccc(N2CCN(C(=O)c3ccco3)CC2)c(Cl)c1)c1c(F)c(F)c(F)c(F)c1F`: 56% (active); `CCN(CC)c1ccc(C(=O)Nc2cccc(F)c2)cc1`: 34%. In the case of `CC(c1ccccc1)N1CNc2c(c(=O)n(C)c(=O)n2C)C1` (stereo not given), the cytotoxicity was -8.9%. Next, `CCOC(=O)c1nc2ccccc2s1`: -0.3%. Next, `O=C(O)c1cnn2c1NC(c1ccc(F)cc1)CC2C(F)(F)F` (stereo not given): -9.5%; `CCOc1ccc(S(=O)(=O)Nc2cc(OC)ccc2OC)cc1`: 73.1% (active). The result for `O=C(Nc1nc2ccccc2n1CCN1CCCCC1)c1ccco1` reads -1.1%; that for `COc1ccc(Oc2cn[nH]c2-c2ccc(O)cc2O)cc1`, 9.4%; that for `O=C(COc1ccc(-c2nnco2)cc1)N1CCN(S(=O)(=O)c2ccc3ccccc3c2)CC1`, -10.1%.

With `COc1ccc(CNc2nc3nc(C)cc(C)n3n2)cc1OC`, the cytotoxicity is 2.5%. The result for `Cc1oc(-c2cccc(Cl)c2)nc1CN1CCC(C(=O)N2CCN(c3ccccn3)CC2)CC1` reads 15.5%.

As for `CCOc1ccc(S(=O)(=O)n2cnc3cc(C)c(C)cc32)cc1`, the cytotoxicity is 8.7%. The result for `CN1CCN(CCCNC(=O)c2cc3c(-c4ccc(Cl)cc4)nn(C)c3s2)CC1` reads 13.3%; that for `COc1ccccc1OCc1nc2c3c(-c4ccccc4)c(-c4ccccc4)oc3ncn2n1`, 7.7%; that for `Cc1cccc(N2CCN(C(=O)c3ccc(Cl)c(S(=O)(=O)NCc4ccco4)c3)CC2)c1C`, 65.8% (active). The result for `Cc1c(NC(=O)c2ccc(=O)oc2)c(=O)n(-c2ccccc2)n1C` reads -6.7%. The result for `CCCC(=O)N1CCN(c2ccc(C(=O)c3ccc(OC)c(Br)c3)cc2F)CC1` reads 58.1% (active); that for `Cc1ccc(-n2ncc(C(=O)N3CCc4ccccc4C3)c2NC(=O)c2ccco2)cc1C`, 71.2% (active); that for `Cc1cccc(-n2c(SCC(=O)Nc3ccc4c(c3)OCO4)nnc2-c2ccoc2C)c1`, 65.5% (active).

On to `COc1cccc(-c2nc(NCC3CCCO3)c3ccccc3n2)c1O` (stereo not given), for which the cytotoxicity was 52.2% (active). Next, `O=c1[nH]nc(Sc2ncnc3sccc23)n1CCc1ccccc1`: 51.5% (active). The result for `Cc1cc(C)c2cc3c(ccn3C3OC[C@H](O)[C@H](O)[C@H]3O)cc2n1` (stereo not given in full) reads -2.7%; that for `O=C1CC(N2CCN(c3ccccc3)CC2)C(=O)N1c1ccc2c(c1)OCCO2` (stereo not given), -4.9%; that for `COC(=O)C1=C(C)NC(C)=C(C(=O)OC)C1c1cc2cc(C)ccc2[nH]c1=O`, 2.9%. On to `CCc1nnc(NC(=O)CSc2nc3c(cc2C#N)CCC3)s1`, for which the cytotoxicity is 30.8%.

Take `CCCc1cc(-c2[nH]ncc2-c2ccc(C(=O)OCC)o2)c(O)cc1O`: the cytotoxicity is 4.4%. The result for `c1ccc(-n2ncc3c(NCc4ccco4)ncnc32)cc1` reads 1.4%; that for `[O-][n+]1onc2c1CCc1nnc(-c3ccccc3)cc1-2`, 5.5%.

For `COC(=O)Cc1ccc(NC(=O)c2ccc(Br)o2)cc1`, the cytotoxicity was -2.2%. The result for `CC(C)C1Cc2c(sc3c2c(=O)n(Cc2ccccc2)c2nncn32)CO1` (stereo not given) reads 7.1%; that for `COc1ccc(Cn2c(C)ccc2C)cc1`, -2%. With `CCCCOC(=O)n1c(=O)oc2cc(S(=O)(=O)N3CCCCC3)ccc21`, the cytotoxicity is 4.7%.

As for `CC(C)Cc1nc(N2CCCCC2)c(C#N)c2c1CCC2`, the cytotoxicity was 11.9%. The result for `O=C(Nc1scc(-c2ccc(F)cc2)c1C(=O)O)c1ccco1` reads -6.9%; that for `COC(=O)c1ccccc1S(=O)(=O)N(Cc1cc2ccc(OC)cc2[nH]c1=O)CC1CCCO1` (stereo not given), -2%; that for `COc1ccc(C(=O)CSc2nnc(-c3ccccc3)o2)cc1`, -13.3%. In the case of `Clc1ccccc1CN(Cc1ccccc1)c1ncnc2nc[nH]c12`, the cytotoxicity was 82.7% (active). Turning to `COc1cc2c(cc1OC)C1=C(C#N)CN(CC(=O)O)CN1CC2`, the cytotoxicity is -4.5%. The result for `CC1=C(C(=O)Nc2ccccc2)C(c2ccco2)C(C#N)=C(SCC(=O)OC(C)C)N1` (stereo not given) reads 42.1%.

Regarding `Cc1cc(=O)[nH]c(-n2nc(C)cc2C)n1`, the cytotoxicity is -1.2%. The result for `O=C(Nc1ccccc1N1CCCC1)c1ccco1` reads 3.9%; that for `O=C(O)c1ccc(OCc2occc2C(=O)O)cc1`, -2.7%. On to `Cc1[nH]n2c(=O)cc(C(C)(C)C)nc2c1-c1ccccc1`, for which the cytotoxicity is 76.6% (active). The result for `CCOC(=O)N1CCN(C(=O)c2ccc3c(=O)n(Cc4ccc(OC)cc4)c(=S)[nH]c3c2)CC1` reads -14.8%; that for `O=c1cc(CN2CCN(c3ccc(F)cc3)CC2)nc2sccn12`, -3.4%; that for `Cc1nnc(Sc2nc(Sc3nnc(C)s3)nc(N3CCN(C)CC3)n2)s1`, 81.3% (active).

As to `O=C(O)c1ccc(NS(=O)(=O)c2ccc3c(c2)OCCO3)cc1`, the cytotoxicity was 0.3%. On to `COc1ccc(C(C#N)N2CCCCC2)cc1OC` (stereo not given), for which the cytotoxicity was -1.7%. As to `CC12C=CC3(O1)C(C(=O)N(c1cccnc1)C3C(=O)NC1CCCCC1)C2C(=O)Nc1ccccc1` (stereo not given), the cytotoxicity is -6.3%. As for `O=C(OCC(=O)N1CCN(C(=O)COC(=O)c2ccncc2)CC1)c1ccncc1`, the cytotoxicity is -7.9%. Next, `O=C1CCc2cc(S(=O)(=O)N3CCC(C(=O)NC4CCCC4)CC3)ccc2N1`: 0.9%; `CCn1c(Cc2ccccc2)nnc1SCC(=O)Nc1cc(C)on1`: 4.4%; `N#Cc1ccc(CSc2nnc(-c3cnccn3)o2)cc1`: -3%.

`COc1ccc(NC(=O)CSc2nnc(CNC(=O)c3ccco3)o2)c(OC)c1`: the cytotoxicity is -0.9%. Consider `CCc1nnc(NC(=O)c2cccc(C(=O)Nc3nnc(CC)s3)n2)s1`, for which the cytotoxicity was 52.5% (active).

`CCC(=O)N1CCN(CCN=CC2=C(O)CC(C)(C)CC2=O)CC1`: the cytotoxicity is 5.7%. The result for `O=C(Nc1cc(=O)c2ccccc2o1)N1CCCCC1` reads -24.9%; that for `N#Cc1c(N2CCN(C(=O)c3ccco3)CC2)nc(-c2ccccc2)c2c1CCCC2`, 9.1%. Next, `CCOC(=O)Nc1sc(=S)n(C)c1C`: -8.2%. `Cc1cc2n(n1)C(c1ccccc1Cl)Nc1ccccc1-2` (stereo not given): the cytotoxicity is 9.5%. Next, `Cc1ccc(C(=O)CSc2ncn[nH]2)cc1`: 17.6%. Next, `CN(c1ccc(C(=O)NCc2ccccc2)cc1)S(C)(=O)=O`: -26.5%; `CCC(=O)Nc1nonc1-c1nc2ccccc2n1Cc1ccccc1`: 6.6%.

For `Cn1nnc(NC(=O)c2ccccc2F)n1`, the cytotoxicity is -4.8%. On to `CCN1CCN(CCCNC(=O)c2cc3sccc3n2CC)CC1`, for which the cytotoxicity was 3.8%. Next, `CC(Sc1ccccc1)C(=O)Nc1ccc(S(=O)(=O)N2CCOCC2)cc1` (stereo not given): -9.5%; `COc1ccc(N(CC(=O)NC2CCCC2)C(=O)Cn2nnc(-c3ccc(C)cc3)n2)cc1OC`: -4.2%. Next, `Cc1csc2ncc(C(=O)NCc3ccc4c(c3)OCO4)c(=O)n12`: 67.4% (active); `c1ccc(CCn2nnnc2C(c2cccs2)N2CCOCC2)cc1` (stereo not given): 3.6%; `COc1ccccc1-c1cc(C(=O)Nc2cccnc2)no1`: 79.8% (active). The result for `Cc1cc(C)nc(SCc2nnc(SCc3ccccc3Cl)o2)n1` reads -4.7%. Turning to `COc1ccc(Nc2nc(N3CCCC3)c3ccccc3n2)cc1`, the cytotoxicity was 27.2%.

For the compound `O=C(CC(SCCO)c1ccc2c(c1)OCO2)c1ccco1` (stereo not given), the cytotoxicity is 1.4%. The result for `Cc1cc2cc(CN(C(=O)C3CC3)C3CCCC3)c3nnnn3c2cc1C` reads -22.1%; that for `Cc1ccc2nc(NCc3ccccc3)[nH]c2c1`, 70.4% (active). In the case of `CN(C)CCOc1nc(-c2ccccc2)nc2c1oc1ccccc12`, the cytotoxicity was 56.4% (active). The result for `CC1CCCCC1NC(=O)CSc1nnc(COc2ccccc2Cl)o1` (stereo not given) reads -6.2%.

The values above are taken from PubChem BioAssay AID430 (Sanford-Burnham Center for Chemical Genomics, 2006).
